High-throughput results as filed in PubChem.
Vc quorum ag: inducers of Vibrio cholerae quorum light production without autoinducers | V. cholerae BH1578 lux reporter, luminescence, 6 h | activation, % at 18.7 µM | 0.16% of 350,000 active | AID 588436; in the data active = activation mostly above about 9.7%, no sharp cut-off
DUSP3 inh: blocks human VHR1 dual specificity phosphatase; recombinant VHR phosphatase, pNPP absorbance; 0.52% of 290,000 active; AID 1654; inhibition, % at 13.3 µM; in the data active = inhibition above about 50%
PfHsp40 rescue: compounds rescuing yeast from Plasmodium falciparum HSP40 toxicity; S. cerevisiae expressing PfHsp40, growth rescue, ATP luminescence; growth rescue, % at 12.5 µM; 0.68% of 340,000 active; in the data active = growth rescue above about 28%, passing the limit was not always enough;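 note: yeast W303a lacking pdr1 and pdr3 grown in galactose medium; growth measured after three days at 30 °C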
Mtb BioA inh: BioA (M. tuberculosis) enzyme inhibition. AID 602481. purified M. tuberculosis BioA enzyme, plate reader. 0.096% of 360,000 active. inhibition, % at 9.99 µM; in the data active = inhibition above about 40%
TcdB inh: TcdB glycohydrolase inhibition; P18177; 0.24% of 350,000 active; inhibition, % at 9.99 µM; TcdB glycohydrolase enzymatic assay, plate reader; in the data active = inhibition above about 10%
Y pestis TopoI: Y. pestis Topo-I inhibition via cleavage products; Y. pestis Topo-I cleavage product accumulation, plate reader; 0.064% of 360,000 active; AID 504884; activity, % at 10 µM; in the data active = activity above about 50%, passing the limit was not always enough
Large screens that a line does not name were inactive. Most compounds without a hit are left out; they make up all but 1.2% or so of the library.

C#CCOCCOCCOCCNc1nc(N2CCN(C(=O)CCCCCCCCCCNC(=O)[C@H](CCCCN)n3cc(C[C@@H](C)CC)nn3)CC2)nc(N2CCN(C(=O)CCCCCCCCCCNC(=O)[C@H](CCCN=C(N)N)n3cc(C[C@@H](C)CC)nn3)CC2)n1	PfHsp40 rescue 26 (no result: DUSP3 inh, TcdB inh)
COc1cccc(C(=O)Nc2ccc(N(C)C)cc2)c1OC	none (no result: TcdB inh)
Cc1nn(-c2ccccc2)c(N2CCCC2)c1/C=N/NC(=O)c1ccccc1O	none (no result: Mtb BioA inh, TcdB inh)
Cc1ccc(SCCC(=O)N/N=C/c2ccncc2)cc1	none (no result: Mtb BioA inh)
Cc1ccc(CC(=O)CCc2ccccc2)cc1	none (no result: DUSP3 inh)
O=C(Nc1ccc(F)cc1)Nc1ccccc1F	DUSP3 inh 56
CSc1nc(C)c(C(=O)C[n+]2ccccc2C)cc1C#N	none (no result: Mtb BioA inh)
CC(Sc1cnccn1)C(=O)O (stereo not drawn)	none (no result: Mtb BioA inh)
CC1C(=O)Nc2ccccc2N1C(=O)c1cccc(C(F)(F)F)c1 (stereo not drawn)	none
Cc1oc(-c2ccc(-c3ccccc3)cc2)nc1CN(C)C1CCOC1 (stereo not drawn)	none
COc1ccc(C(=O)c2c(C)oc3ccc(O)cc23)c(OC)c1	DUSP3 inh 58
N#CSCC(=O)c1cccc2ccccc12	PfHsp40 rescue 146
COc1ccc(/C=C2/C(=O)ON=C2c2ccccc2)cc1OC	none (no result: TcdB inh)
O=C(NCCc1cccc(Cl)c1)C1CCC(=O)N(Cc2ccc(Cl)cc2)C1 (stereo not drawn)	DUSP3 inh 59
COc1cc(CCNC(=O)c2ccccc2NC(=O)C2=C(C)OCCS2)cc(OC)c1OC	none
CC(C)C1/C(=N/O)CC(c2ccccc2)NC1c1ccccc1 (stereo not drawn)	PfHsp40 rescue 49.3
O=C(NCC1CCCN1S(=O)(=O)c1cccs1)C(=O)Nc1cccc(F)c1 (stereo not drawn)	none (no result: DUSP3 inh)
Cc1ccc2c(CC(=O)OCc3cc(=O)n4c(n3)sc3ccccc34)coc2c1	none (no result: TcdB inh)
COc1ccc(NC(=O)N(C)C[C@H]2Oc3c(NC(=O)C4CCCCC4)cccc3C(=O)N([C@@H](C)CO)C[C@@H]2C)cc1	none (no result: Vc quorum ag, DUSP3 inh, PfHsp40 rescue, Y pestis TopoI)
CNC(=S)NNC(=O)c1sccc1OCc1ccc(Cl)cc1Cl	none (no result: TcdB inh)
Nc1nonc1C(=O)N/N=C/c1cc(Br)ccc1O	PfHsp40 rescue 167.9 (no result: Vc quorum ag, Mtb BioA inh, Y pestis TopoI)
Cc1ccc(NC(=O)NCC2CC2(Cl)Cl)cc1 (stereo not drawn)	none
O=C(C[C@@H]1C[C@H]2c3cc(NC(=O)Nc4ccccc4)ccc3O[C@H]2[C@H](CO)O1)NCc1ccccc1	TcdB inh 12 (no result: Vc quorum ag, DUSP3 inh, PfHsp40 rescue, Y pestis TopoI)
O=C(N/N=C/c1ccc[nH]1)c1ccccc1OCc1ccccc1Cl	DUSP3 inh 57.4 (no result: Mtb BioA inh)
CNC[C@H](CC1CCCCC1)NC[C@H](Cc1ccccc1)NCCC12CC3CC(CC(C3)C1)C2	none
Oc1c(I)cc(Cl)c2cccnc12	PfHsp40 rescue 246
CCOC(=O)c1[nH]nc(-c2c(O)cc(C)cc2O)c1-c1csc(C)n1	none (no result: TcdB inh)
O=S1(=O)CC(N2CCCC2)CN1C1CCCCC1 (stereo not drawn)	none (no result: Vc quorum ag, DUSP3 inh, PfHsp40 rescue, Y pestis TopoI)
COc1cccc(N2CCN(c3nc(C)c(C)c(=O)[nH]3)CC2)c1	none
COc1ccccc1/C=C/C(=O)c1ccc(NC(C)=O)cc1	none
COc1cc2nc3n(c(=O)c2cc1OC)-c1cc2ccccc2cc1C(=O)NC3Cc1ccccc1 (stereo not drawn)	Y pestis TopoI 65.1 (no result: DUSP3 inh, PfHsp40 rescue)
CCSc1nnc(NC(=O)c2cccc(S(=O)(=O)N(C)c3ccccc3)c2)s1	PfHsp40 rescue 29.8 (no result: Mtb BioA inh, TcdB inh)
Cc1ccccc1SCC(=O)NCCCn1ccnc1	none
O=C(/C=C/c1ccc(F)cc1)c1cc(Br)ccc1O	none
C[C@H](NC(=O)[C@@H]1Cc2ccccc2CN1)C(=O)NC1CCCCC1	DUSP3 inh 53
Cn1ncc([N+](=O)[O-])c1C(=O)NCc1ccccc1	none (no result: Mtb BioA inh)
COc1ccccc1C1NC(=O)NC(C)=C1C(=O)OC1CCCCC1 (stereo not drawn)	TcdB inh 11 (no result: Vc quorum ag)
CC[C@@H](O)C[C@H]1CCC[C@@]2(C[C@@H]3OC(=O)/C=C/[C@@](C)(O)[C@@H](O)[C@H](C)[C@@H](O)[C@H](OC4CCC(N(C)C)C(C)O4)[C@@H](O)[C@](C)(O)CCCCC/C=C/[C@@H]4CC(C)(C)O[C@@]4(O)C[C@H](O2)[C@H]3C)O1 (stereo partly drawn)	PfHsp40 rescue 56 (no result: DUSP3 inh, Mtb BioA inh)
Cc1ccc(-c2nc3sc4c(c3c(=O)n2N)CC(C)(C)OC4)cc1	Vc quorum ag 17 (no result: TcdB inh)
O=C(CNC(=O)c1ccccc1)NCCc1ccc(O)c(O)c1	DUSP3 inh 59
CN(C)S(=O)(=O)c1ccc(NC(=O)c2cc3ccccc3o2)cc1	Mtb BioA inh 44 (no result: TcdB inh)
